Laboratory results from PubChem BioAssay (Tox21).
Inconclusive results are not listed. The source made the active and inactive calls. Unless noted, the call rests on the fitted dose curve; in most records, active means well fitted curve in the direction sought with a large enough effect in the repeat runs; inconclusive means weak or mixed curves; inactive means no such curve, though single readings can be large; an effect the other way counts as inactive or inconclusive.

Key:
[1] = qHTS assay to identify small molecule antagonists of the estrogen receptor beta (ER-beta) signaling pathway - cell viability counter screen (AID 1259382);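 further: HEK293T cells carrying ER-beta-UAS-bla reporter stimulated with estradiol; series mostly up to about 92 µM; nearly all actives have a fitted effect of over 55% in size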
Summary of the method: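 Cytotoxicity counter screen multiplexed with the beta-lactamase antagonist assay: GripTite HEK293T ER-beta-bla cells were treated 16 hr with test chemicals in the presence of 1nM 17-beta-estradiol, and viability was measured by CellTiter-Glo.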

[2] = qHTS assay to identify small molecule agonists or antagonists of the thyroid stimulating hormone receptor (TSHR) signaling pathway - wild type cell line counter screen (AID 1259384; calls by dose curve)
Summary of the method: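 Wild-type Hek293 cells, 800/well, 18 h at 37C, then compound with Ro20-1724 for 30 min RT. cAMP by HTRF (cAMP-d2/anti-cAMP cryptate), 1 h RT, fluorescence read. 15 concentrations, triplicates.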

[3] = target: Thyrotropin receptor (Homo sapiens) (UniProt P16473); test: qHTS assay to identify small molecule antagonists of the thyroid stimulating hormone receptor (TSHR) signaling pathway (AID 1259385; calls by dose curve; further: nearly all actives have a fitted effect of over 20% in size)
Chain of Thyrotropin receptor (Homo sapiens) (P16473 whole entry, looked up): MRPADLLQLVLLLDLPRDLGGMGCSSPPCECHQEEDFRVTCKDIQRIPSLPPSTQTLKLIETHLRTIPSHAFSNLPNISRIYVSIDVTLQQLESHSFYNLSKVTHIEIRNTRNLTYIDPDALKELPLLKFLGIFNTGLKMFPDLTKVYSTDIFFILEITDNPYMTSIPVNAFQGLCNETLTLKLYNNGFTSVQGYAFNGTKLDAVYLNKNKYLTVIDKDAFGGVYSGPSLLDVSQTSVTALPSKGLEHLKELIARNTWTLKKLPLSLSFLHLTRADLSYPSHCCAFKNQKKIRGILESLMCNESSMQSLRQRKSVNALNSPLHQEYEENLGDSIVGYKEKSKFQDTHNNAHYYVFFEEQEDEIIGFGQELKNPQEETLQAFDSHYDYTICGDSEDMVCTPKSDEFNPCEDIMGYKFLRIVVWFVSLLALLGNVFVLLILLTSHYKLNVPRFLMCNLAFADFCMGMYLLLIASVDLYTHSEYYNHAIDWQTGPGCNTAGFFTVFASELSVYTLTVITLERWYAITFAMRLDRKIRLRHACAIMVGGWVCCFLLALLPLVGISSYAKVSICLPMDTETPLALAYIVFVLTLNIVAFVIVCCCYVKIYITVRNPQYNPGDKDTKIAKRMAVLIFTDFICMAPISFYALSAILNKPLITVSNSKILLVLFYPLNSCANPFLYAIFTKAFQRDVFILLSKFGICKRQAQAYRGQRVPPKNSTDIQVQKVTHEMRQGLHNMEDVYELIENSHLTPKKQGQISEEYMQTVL
Summary of the method: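 TSHR-HEK293 cells (800/well) plated 18 h, then compounds with Ro20-1724 and TSH at 1.5 ng/mL final, 30 min at room temperature. cAMP quantified by HTRF (cAMP-d2/anti-cAMP-cryptate, 1 h); 15 concentrations in triplicate.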

[4] = qHTS assay to identify small molecule agonists of the estrogen receptor alpha (ER-alpha) signaling pathway in the presence of an antagonist - cell viability counter screen (AID 1259386);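 further: series mostly up to about 92 µM; cells exposed to compounds for 22 h at 37 °C before the viability read; nearly all actives have a fitted effect of over 30% in size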
Summary of the method: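 Cytotoxicity was measured in parallel with the ERE-luciferase agonist screen, in the same wells. The cells were VM7Luc4E2, which endogenously express ER-alpha, and treatment was with compounds plus 10.0nM ICI-182,780 for 22hr.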

[5] = target: Progesterone receptor (Homo sapiens) (UniProt P06401); test: qHTS assay to identify small molecule agonists of the progesterone receptor (PR) signaling pathway (AID 1346784; calls by dose curve; further: nearly all actives have a fitted effect of over 30% in size)
Chain of Progesterone receptor (Homo sapiens) (P06401 whole entry, looked up): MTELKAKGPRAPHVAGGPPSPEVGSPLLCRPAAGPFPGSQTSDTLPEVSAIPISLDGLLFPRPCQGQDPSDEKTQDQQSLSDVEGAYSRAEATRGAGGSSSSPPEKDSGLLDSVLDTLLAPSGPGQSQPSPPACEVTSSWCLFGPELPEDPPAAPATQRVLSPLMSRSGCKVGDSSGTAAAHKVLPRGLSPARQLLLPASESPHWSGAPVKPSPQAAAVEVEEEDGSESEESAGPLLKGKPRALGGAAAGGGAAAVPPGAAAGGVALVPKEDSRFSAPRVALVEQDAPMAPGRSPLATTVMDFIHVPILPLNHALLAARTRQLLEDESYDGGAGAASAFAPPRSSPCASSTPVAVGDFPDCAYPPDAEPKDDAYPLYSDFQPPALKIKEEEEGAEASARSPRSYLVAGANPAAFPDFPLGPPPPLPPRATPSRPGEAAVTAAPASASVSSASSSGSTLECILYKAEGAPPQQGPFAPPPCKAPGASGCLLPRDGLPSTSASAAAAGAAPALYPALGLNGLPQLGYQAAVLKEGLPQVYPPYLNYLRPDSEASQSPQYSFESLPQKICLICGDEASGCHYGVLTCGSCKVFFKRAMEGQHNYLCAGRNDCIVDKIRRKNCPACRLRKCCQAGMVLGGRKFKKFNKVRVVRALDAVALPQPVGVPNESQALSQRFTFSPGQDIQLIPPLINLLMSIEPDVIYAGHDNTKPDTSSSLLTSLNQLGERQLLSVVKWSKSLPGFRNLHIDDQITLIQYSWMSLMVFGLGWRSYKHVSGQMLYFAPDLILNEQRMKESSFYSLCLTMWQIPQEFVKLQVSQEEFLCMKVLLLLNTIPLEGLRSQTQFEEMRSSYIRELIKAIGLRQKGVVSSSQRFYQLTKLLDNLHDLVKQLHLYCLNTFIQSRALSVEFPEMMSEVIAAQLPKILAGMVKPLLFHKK
Summary of the method: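 Compounds were tested for PR agonism in HEK 293T cells bearing a beta-lactamase gene under UAS control. Treatment lasted 16 hr at 37C; signal came from fluorescence of a FRET substrate.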

[6] = target: Progesterone receptor (Homo sapiens) (UniProt P06401); test: qHTS assay to identify small molecule antagonists of the progesterone receptor (PR) signaling pathway (AID 1346795; active means well fitted inhibition curve with a large enough effect in the signal ratio in the repeat runs, not every such curve was filed as active; the % refers to the signal ratio; further: potency means the concentration at half of the fitted maximal effect)
Summary of the method: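 In HEK293T cells bearing the PR-UAS-bla reporter, compound effects on promegestone-driven (1 nM) beta-lactamase expression are assessed after 16 hr using a fluorescent FRET substrate incubated 2 hr at room temperature.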

[7] = qHTS assay to identify small molecule antagonists of the progesterone receptor (PR) signaling pathway - cell viability counter screen (AID 1346798); further: series mostly up to about 92 µM; nearly all actives have a fitted effect of over 50% in size
Summary of the method: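 Following a 4 hr attachment, PR-UAS-bla HEK293T cells in charcoal-stripped FBS medium were exposed to compounds with R5020 for 16 hr; CellTiter-Glo was added and luminescence read after 30 min at room temperature.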

[8] = qHTS assay to identify small molecule agonists of the progesterone receptor (PR) signaling pathway - cell viability counter screen (AID 1346799; calls by dose curve; further: nearly all actives have a fitted effect of over 45% in size)
Summary of the method: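 Here, 3,000 PR-UAS-bla HEK293T cells per well were treated with compounds for 16 hr after a 6 hr preincubation at 37C and 5% CO2; cell viability is the CellTiter-Glo luminescence signal.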

[9] = qHTS assay to identify small molecule antagonists of the TGF-beta/Smad signaling pathway - cell viability counter screen (AID 1346824); further: nearly all actives have a fitted effect of over 50% in size
Summary of the method: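 SBE-bla HEK 293T cells, incubated overnight, then compound plus 0.25 ng/mL TGF-beta1 (stock added) for 5 hr at 37 C. Viability was read in the same wells by CellTiter-Glo luminescence after 30 min at room temperature.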

[10] = qHTS assay to identify small molecule agonists of the TGF-beta/Smad signaling pathway - cell viability counter screen (AID 1346829); further: top concentration of the series differs between compounds; nearly all actives have a fitted effect of over 45% in size
Summary of the method: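 Here the cytotoxicity of library compounds is measured in SBE-bla HEK 293T cells treated for 5 hr, using CellTiter-Glo added to wells already read for the beta-lactamase reporter.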

[11] = qHTS assay to identify small molecule agonists of the TGF-beta/Smad signaling pathway (AID 1346859; active means well fitted activation curve with a large enough effect in the signal ratio in the repeat runs, not every such curve was filed as active; the % refers to the signal ratio; further: series mostly up to about 77 µM)
Summary of the method: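 Each well held 4,000 SBE-bla HEK 293T cells incubated overnight before compound addition; 5 hr later the cleavable FRET substrate went on for 2 hr at room temperature, and fluorescence was read at two emissions.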

[12] = target: Thyrotropin-releasing hormone receptor (Homo sapiens) (UniProt P34981); test: qHTS assay to identify small molecule antagonists of the thyrotropin-releasing hormone receptor (TRHR) signaling pathway (AID 1346877; active means well fitted inhibition curve with a large enough effect in the repeat runs, not every such curve was filed as active; further: series mostly up to about 51 µM)
Chain of Thyrotropin-releasing hormone receptor (Homo sapiens) (P34981 whole entry, looked up): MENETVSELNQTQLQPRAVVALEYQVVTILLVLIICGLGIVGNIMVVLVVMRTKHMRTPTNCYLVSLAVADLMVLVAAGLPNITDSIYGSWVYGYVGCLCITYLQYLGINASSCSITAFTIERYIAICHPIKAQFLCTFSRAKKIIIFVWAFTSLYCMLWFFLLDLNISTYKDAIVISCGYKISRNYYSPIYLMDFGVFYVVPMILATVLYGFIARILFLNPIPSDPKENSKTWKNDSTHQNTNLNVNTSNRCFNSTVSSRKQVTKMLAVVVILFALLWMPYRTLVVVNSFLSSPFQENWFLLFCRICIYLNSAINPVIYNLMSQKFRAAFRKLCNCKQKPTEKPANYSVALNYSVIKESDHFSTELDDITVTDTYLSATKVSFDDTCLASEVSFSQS
Summary of the method: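 Antagonism is measured as suppression of the calcium response to 1 nM TRH in TRHR-HEK293 cells that have been dye-loaded for 2 h at 37 °C after overnight plating. Each compound is tested at 15 concentrations in triplicate.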

[13] = Human pregnane X receptor (PXR) small molecule agonists, qHTS cell viability counter screen (AID 1346977); further: nearly all actives have a fitted effect of over 50% in size
Summary of the method: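 Tox21 qHTS format; PXR-Luc HepG2, 2,000/well, charcoal-stripped FBS 5%. Cpd exposure 24hr. Read: CellTiter-Fluor fluorescence, multiplexed with luciferase.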

[14] = Caspase-3/7 induction in HepG2 cells by small molecules, qHTS assay (AID 1346978); further: nearly all actives have a fitted effect of over 15% in size
Summary of the method: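 Wild-type HepG2 cells, 2,000/well, settled 5 hr at 37 C and 5% CO2, then compound-treated for 17 hr; caspase-3/7 activity read by luminescent Caspase-Glo 3/7 after 30 min at room temperature.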

[15] = Caspase-3/7 induction in CHO-K1 cells by small molecules, qHTS assay (AID 1346980); further: nearly all actives have a fitted effect of over 15% in size
Summary of the method: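 Wild-type CHO-K1 cells exposed to compounds for 17hr at 37 C, 5% CO2. Caspase-3/7 activity then measured by Caspase-Glo 3/7 luminescence after 30min at room temperature.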

[16] = Caspase-3/7 induction in HepG2 cells by small molecules, qHTS cell viability counter screen (AID 1346981); further: series mostly up to about 92 µM; nearly all actives have a fitted effect of over 30% in size
Summary of the method: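 Cell viability is measured as a cytotoxicity counter screen alongside the Caspase-Glo 3/7 readout in identical wells. Wild-type HepG2 cells are treated with test compounds for 16 hr at 37 C before CellTiter-Fluor addition and a 1-hr incubation.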

[17] = target: Nuclear receptor subfamily 1 group I member 2 (Homo sapiens) (UniProt O75469); test: Human pregnane X receptor (PXR) small molecule agonists, qHTS assay (AID 1346982); further: nearly all actives have a fitted effect of over 35% in size; further: potency means the concentration at half of the fitted maximal effect
Chain of Nuclear receptor subfamily 1 group I member 2 (Homo sapiens) (O75469 whole entry, looked up): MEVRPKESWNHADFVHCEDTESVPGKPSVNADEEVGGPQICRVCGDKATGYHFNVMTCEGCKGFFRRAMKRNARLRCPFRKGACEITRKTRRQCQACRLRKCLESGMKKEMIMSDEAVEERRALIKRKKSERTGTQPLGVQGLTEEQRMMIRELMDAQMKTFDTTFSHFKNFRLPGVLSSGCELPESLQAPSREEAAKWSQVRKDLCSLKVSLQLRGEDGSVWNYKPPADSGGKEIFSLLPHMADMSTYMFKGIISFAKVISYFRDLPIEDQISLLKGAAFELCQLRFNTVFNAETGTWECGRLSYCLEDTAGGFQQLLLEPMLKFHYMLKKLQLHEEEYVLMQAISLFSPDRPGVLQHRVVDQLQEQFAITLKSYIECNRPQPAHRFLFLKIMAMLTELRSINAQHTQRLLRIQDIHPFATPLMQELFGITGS
Summary of the method: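 Cells: HepG2 stably carrying PXR-Luc. Medium held 5% charcoal-stripped FBS. Compounds in DMSO added after 5 hr plating, incubated 24 hr, then luminescence quantified with ONE-Glo.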

[18] = target: Thyrotropin-releasing hormone receptor (Homo sapiens) (UniProt P34981); test: qHTS assay to identify small molecule agonists of the thyrotropin-releasing hormone receptor (TRHR) signaling pathway (AID 1346891; calls by dose curve; further: series mostly up to about 58 µM)
Summary of the method: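 Screening of agonists relied on calcium signalling in HEK293 cells expressing human TRHR: dye loading 2 h at 37 °C preceded compound addition and a 3-min fluorescence time course.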

[19] = Caspase-3/7 induction in CHO-K1 cells by small molecules, qHTS cell viability counter screen (AID 1346979); further: nearly all actives have a fitted effect of over 35% in size
Summary of the method: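 CellTiter-Fluor viability check, qHTS format: wild-type CHO-K1, 16hr compound treatment, 1hr reagent incubation, fluorescence read.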
On the % scale 0 is the no-effect control and ±100 the full control effect.

CCCCOCCCC
inactive: outcome [1] | outcome [2] | outcome [3] | outcome [4] | Potency [5] | Potency [6] | outcome [7] | Potency [8] | outcome [9] | outcome [10] | outcome [11] | outcome [12] | outcome [13] | outcome [14] | outcome [15] | outcome [16] | Potency [17]

CCCCCCC(=O)c1ccccc1
inactive: outcome [1] | outcome [2] | outcome [3] | outcome [4] | Potency [5] | Potency [6] | outcome [7] | Potency [8] | outcome [9] | outcome [10] | outcome [11] | outcome [12] | Potency [18] | outcome [13] | outcome [14] | Potency [19] | outcome [15] | outcome [16] | Potency [17]

CC1(C)CC(N)CC(C)(C)N1
inactive: outcome [1] | outcome [2] | outcome [3] | Potency [5] | Potency [6] | Potency [8] | outcome [9] | outcome [11] | outcome [12] | Potency [18] | outcome [13] | outcome [14] | outcome [15] | outcome [16] | Potency [17]

c1coc(Cn2cccc2)c1
inactive: outcome [1] | outcome [3] | outcome [4] | Potency [5] | Potency [6] | outcome [7] | Potency [8] | outcome [9] | outcome [10] | outcome [11] | outcome [12] | Potency [18] | outcome [13] | outcome [14] | Potency [19] | outcome [15] | outcome [16]

COc1cc(C(=O)NC2CCCNC2)cc(OC)c1OC (centres undefined)
inactive: outcome [1] | outcome [2] | outcome [3] | outcome [4] | Potency [5] | Potency [6] | outcome [7] | outcome [9] | outcome [11] | outcome [13] | outcome [14] | Potency [19] | outcome [15] | outcome [16] | Potency [17]

CC(C)C[P+](C)(CC(C)C)CC(C)C
inactive: outcome [1] | outcome [2] | outcome [3] | Potency [5] | Potency [8] | outcome [9] | outcome [10] | outcome [11] | outcome [12] | outcome [13] | outcome [14] | outcome [15] | outcome [16] | Potency [17]

O=C1Nc2ccccc2C1=O
inactive: outcome [1] | outcome [2] | outcome [3] | outcome [4] | Potency [5] | Potency [6] | Potency [8] | outcome [9] | outcome [11] | outcome [12] | outcome [13] | outcome [14] | Potency [19] | outcome [15] | outcome [16] | Potency [17]

O=C1c2ccccc2C(=O)N1CO
inactive: outcome [1] | outcome [2] | outcome [3] | outcome [4] | Potency [5] | Potency [6] | Potency [8] | outcome [9] | outcome [10] | outcome [11] | outcome [12] | Potency [18] | outcome [13] | outcome [14] | Potency [19] | outcome [15] | outcome [16] | Potency [17]

CC(C)(C)NCC(O)COc1cccc2c1CCC(=O)N2 (centres undefined)
inactive: outcome [1] | outcome [3] | outcome [4] | Potency [5] | Potency [6] | outcome [7] | Potency [8] | outcome [9] | outcome [10] | outcome [11] | outcome [12] | outcome [13] | outcome [14] | Potency [19] | outcome [15] | outcome [16]

C[C@@H]1NC(=O)[C@@H](N)CNC(=O)[C@H](C2CCNC(N)=N2)NC(=O)/C(=C/NC(N)=O)NC(=O)[C@H](CNC(=O)C[C@@H](N)CCCN)NC1=O (some centres undefined)
inactive: activity change, negative = cytotoxicity [1] 4.08% [at 0.349 µM] | activity change, negative = inhibition [3] 2.75% [at 0.349 µM] | activity change, negative = cytotoxicity [4] -0.264% [at 0.349 µM] | activation [5] -1.98% [at 0.349 µM] | activity change, negative = inhibition [6] 9.13% [at 0.348 µM] | activity change, negative = cytotoxicity [7] 0.0667% [at 0.348 µM] | activity change, negative = cytotoxicity [8] -15.7% [at 0.349 µM] | viability change, negative = cytotoxic [9] 13.5% [at 0.29 µM] | activity change, negative = cytotoxicity [10] -5.87% [at 0.29 µM] | activation [11] 2.64% [at 0.29 µM] | activity, negative = inhibition [12] -1.68% [at 0.194 µM] | activity change, negative = cytotoxicity [13] -2.73% [at 0.349 µM] | caspase activation [14] -1.07% [at 0.349 µM] | activity change, negative = cytotoxicity [19] 9.26% [at 0.349 µM] | caspase-3/7 activation [15] 0.0211% [at 0.349 µM] | activity change, negative = cytotoxicity [16] -0.309% [at 0.349 µM]

CC(C)OCCO
inactive: outcome [1] | outcome [2] | outcome [3] | Potency [6] | outcome [7] | outcome [9] | outcome [10] | outcome [11] | outcome [13] | outcome [14] | Potency [19] | outcome [15] | outcome [16] | Potency [17]

C=C(C)C(=O)OCCCC
inactive: outcome [1] | outcome [3] | outcome [4] | Potency [5] | Potency [6] | outcome [7] | Potency [8] | outcome [9] | outcome [10] | outcome [11] | outcome [12] | Potency [18] | outcome [13] | outcome [14] | Potency [19] | outcome [15] | outcome [16] | Potency [17]

CCN1CCN(C(=O)N[C@@H](C(=O)N[C@@H]2C(=O)N3[C@@H]2SC(C)(C)[C@H]3C(=O)O)c2ccccc2)C(=O)C1=O
inactive: outcome [1] | outcome [2] | outcome [3] | outcome [4] | Potency [5] | Potency [6] | Potency [8] | outcome [9] | outcome [10] | outcome [11] | outcome [12] | outcome [13] | outcome [14] | Potency [19] | outcome [15] | outcome [16] | Potency [17]

Clc1ccc2c(c1)Nc1ccccc1S2
active: Potency [6] 7.5 µM | Potency [17] 33.5 µM
inactive: outcome [1] | outcome [2] | outcome [3] | outcome [4] | outcome [7] | Potency [8] | outcome [9] | outcome [10] | outcome [11] | outcome [13] | outcome [14] | Potency [19] | outcome [15] | outcome [16]

O=C(c1ccccc1)c1cccc(O)c1
active: Potency [17] 55.3 µM
inactive: outcome [1] | outcome [2] | outcome [3] | outcome [4] | Potency [5] | Potency [8] | outcome [9] | outcome [11] | outcome [12] | Potency [18] | outcome [13] | outcome [14] | Potency [19] | outcome [15] | outcome [16]

C=C(C)C(=O)OCCOC1CC2CC1C1C=CCC21 (centres undefined)
inactive: outcome [1] | outcome [2] | outcome [4] | Potency [5] | Potency [6] | Potency [8] | outcome [10] | outcome [11] | outcome [12] | Potency [18] | outcome [13] | outcome [14] | Potency [19] | outcome [15] | outcome [16]
